# Among all 3,400 compounds or so, about 840 (25%) were called active. Inconclusive results (about 11%) are left out. Not all results are given here. Results with a measured potency or affinity are listed apart. Unmarked numbers belong to inactive results.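 How the source made its calls: active means fitted half-maximal concentration of signal decrease at or below twice the sample's top tested concentration; inconclusive means flat curve between -70 and -30 percent, or poor fit; inactive means flat within 30 percent, signal rise, or potency above limit.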
# Assay: T. gondii growth inhibition with IFN-gamma, dose response, cell-based, ME49Luc, HeLa, luciferase, 72 h (AID 1259418)
# Conditions: T. gondii ME49Luc in IFN-y HeLa, hits give low values, -100% = high-dose IFN-γ control wells; at 19.5 µM unless noted
row,SMILES,max activity
1,Cc1ccc(C)c(CSc2ccc(-c3sc(-c4ccc(F)cc4)nc3C)nn2)c1,-9.1% [at 5 µM]
2,COc1ccc(-c2nc(NCc3ccccc3OC)c3ccccc3n2)cc1,-10.7% [at 0.68 µM]
3,O=C(Nc1ccc(-c2nc(-c3cccc(Br)c3)co2)cc1)Nc1cccc(F)c1,-13.2% [at 2.6 µM]
4,COc1ccc(-n2c(C)cc(CNS(=O)(=O)c3ccc4c(c3)CCC(=O)N4)c2C)cc1,35.1%
5,Cc1ccccc1S(=O)(=O)N1CSC[C@@H]1C(=O)NCCc1csc(-c2ccccc2)n1,-13% [at 0.16 µM]
6,O=C(NCCc1csc(-c2ccccc2)n1)[C@H]1CSCN1S(=O)(=O)Cc1ccccc1,17.7% [at 2.6 µM]
7,CCS(=O)(=O)N1CSC[C@@H]1C(=O)NCCc1csc(-c2ccccc2)n1,7.03% [at 5 µM]
8,O=C(NCCc1csc(-c2ccccc2)n1)[C@H]1CSCN1S(=O)(=O)c1ccccc1,14.6%
9,CCc1ccc(S(=O)(=O)N2CSC[C@@H]2C(=O)NCCc2csc(-c3ccccc3)n2)cc1,-11.2% [at 0.68 µM]
10,O=C(NCCc1csc(-c2ccccc2)n1)[C@H]1CSCN1S(=O)(=O)c1ccc(F)cc1,15.5% [at 10 µM]
11,COc1ccc(-c2nc(N3CCN(c4ccc(C)cc4C)CC3)c3ccccc3n2)cc1,-12.6% [at 0.16 µM]
12,COc1ccc(CC(=O)Nc2ccc(-c3nc(-c4cc(C)ccc4C)co3)cc2)cc1,17.8% [at 0.16 µM]
13,CN1c2ccc(C3=CCCCC3)cc2[C@@H]2[C@@H](CCN2C(=O)C2CCOCC2)[C@H]1CO,43.9%
14,COc1ccc(NC(=O)N2CC[C@@H]3[C@H]2c2cc(C4=CCCCC4)ccc2N(C)[C@H]3CO)cc1,18.9% [at 0.3 µM]
15,Cc1ccc(-c2coc(-c3ccc(NC(=O)C(C)C)cc3)n2)cc1,38.3%
16,COc1ccc(C)cc1NC(=O)Nc1ccc(-c2nc(-c3cc(C)ccc3C)co2)cc1,9.85% [at 0.35 µM]
17,Cc1cc(C)c2c(=O)n(Cc3nc(-c4cccc(Cl)c4)oc3C)c(=O)n(-c3ccccc3)c2n1,-9.3% [at 0.16 µM]
18,COc1ccccc1CNC(=O)CC1N=C2c3ccccc3N=C(SCc3ccccc3F)N2C1=O (stereo unspecified),21.2% [at 1.35 µM]
19,O=C(Cc1cccc(F)c1)Nc1ccc2c(c1)CCC(=O)N2,-7.77%
20,O=C(C[C@@H]1CC[C@@H]2[C@H](COC[C@@H](O)CN2C(=O)Nc2cc(Cl)cc(Cl)c2)O1)N1CCOCC1,20.4%
21,COCCO[C@H]1CCN(Cc2c(C)noc2C)[C@H]1Cc1ccccc1,11.4%
22,Cc1ccc(-c2coc(-c3ccc(NC(=O)Cc4cccs4)cc3)n2)c(C)c1,116%
23,COc1cc(OC)cc(C(=O)Nc2ccc(-c3nc(-c4ccccc4)co3)cc2)c1,-34% [at 1.35 µM]
24,Cc1ccc(S(=O)(=O)N2CC[C@@H]3[C@H](CO)Nc4ccc(-c5cccc(C(=O)N(C)C)c5)cc4[C@@H]32)cc1,26.4% [at 5 µM]

row,SMILES,max activity
1,O=C(c1ccc2c(c1)OCO2)N1CC[C@@H]2[C@H]1c1cc(C#Cc3ccccc3)ccc1N[C@@H]2CO,33.7% [at 10 µM]
2,N#Cc1cccc(-c2ccc3c(c2)[C@H]2[C@H](CCN2C(=O)c2ccccc2F)[C@@H](CO)N3)c1,16.6% [at 10 µM]
3,COc1ccccc1-c1ccc2c(c1)[C@H]1[C@H](CCN1S(=O)(=O)c1ccc(C)cc1)[C@@H](CO)N2,38.9%
4,COc1ccccc1-c1ccc2c(c1)[C@@H]1[C@@H](CCN1S(=O)(=O)c1ccc(C)cc1)[C@H](CO)N2,39.6% [at 5 µM]
5,O=S(=O)(c1cccc(F)c1)N1CC[C@@H]2[C@H]1c1cc(C#Cc3ccccc3F)ccc1N[C@@H]2CO,6.78% [at 0.3 µM]
6,Cc1ccc(S(=O)(=O)N2CC[C@@H]3[C@@H](CO)Nc4ccc(-c5cccc(C(=O)N(C)C)c5)cc4[C@@H]32)cc1,30.1% [at 10 µM]
7,Clc1ccc(-c2nc(N3CCCc4ccccc43)c3ccccc3n2)cc1,10.7% [at 0.35 µM]
8,Cc1nc(-c2cc(S(=O)(=O)N3CCCCC3C)c(C)s2)sc1C (stereo unspecified),-14.7% [at 5 µM]
9,Cc1nc(-c2ccc(F)cc2)sc1-c1ccc(SCc2cccc(C(F)(F)F)c2)nn1,-7.18% [at 0.16 µM]
10,Cc1cccc(-c2nc(Cn3nnc(-c4nc(-c5ccc(Cl)c(F)c5)no4)c3C)c(C)o2)c1,6.89%
11,COc1ccc2c(c1)NC1(CCN(C(=O)Cc3cccs3)CC1)c1cccn1-2,-16.4% [at 10 µM]
12,COc1cccc(-c2nc3c(s2)CN(S(=O)(=O)c2ccc(Cl)cc2)CC3)c1,-9.55% [at 0.16 µM]
13,Cc1ccc(C)c(-c2coc(-c3ccc(NC(=O)c4sccc4C)cc3)n2)c1,16.8% [at 10 µM]
14,Cc1nc(CCNC(=O)[C@H]2CCCN2C(=O)c2ccccc2Cl)cs1,13.6% [at 0.35 µM]
15,Cc1oc(-c2cccc(Cl)c2)nc1Cn1nnc(-c2nc(-c3ccc(F)cc3)no2)c1C,-12.5% [at 0.16 µM]
16,CCOc1ccc(-c2nc(CN3CCN(C(=O)Nc4cc(C)cc(C)c4)CC3)c(C)o2)cc1,-7.26% [at 0.16 µM]
17,CCOc1ccc(-c2nc(CN3CCN(C(=O)Nc4ccccc4CC)CC3)c(C)o2)cc1,11.7% [at 2.6 µM]
18,COc1ccc(OC)c(NC(=O)N2CCN(Cc3nc(-c4cccc(Cl)c4)oc3C)CC2)c1,24.8% [at 5 µM]
19,CCOc1ccc(-c2nc(CN3CCN(C(=O)Nc4ccc(C)cc4)CC3)c(C)o2)cc1,-22.9%
20,CCOc1ccc(NC(=O)N2CCN(Cc3nc(-c4ccc(C)cc4)oc3C)CC2)cc1,18.7% [at 2.6 µM]
21,CCOc1ccc(NC(=O)N2CCN(Cc3nc(-c4ccc(OCC)cc4)oc3C)CC2)cc1,8.47% [at 5 µM]
22,CCOc1ccc(-c2nc(CN3CCN(C(=O)Nc4ccc(CC)cc4)CC3)c(C)o2)cc1,8.87% [at 1.35 µM]
23,CCOc1ccc(-c2nc(CN3CCN(C(=O)Nc4ccccc4OCC)CC3)c(C)o2)cc1,16%
24,Cc1ccc(NC(=O)COc2nc(C)nc3ccccc23)c(Br)c1,23.6%

row,SMILES,max activity
1,COC(=O)c1cc(Cl)ccc1NC(=O)COc1nc(C)nc2ccccc12,15.7% [at 0.16 µM]
2,Cc1[nH]c2ccccc2c1C(=O)C(=O)NC1CC(=O)N(c2ccccc2)C1 (stereo unspecified),12.7% [at 2.6 µM]
3,Cc1nc(CCNC(=O)C2CCN(S(=O)(=O)c3cnn(C(F)F)c3C)CC2)cs1,8.74% [at 0.68 µM]
4,Cc1ccoc1C(=O)N1CC[C@H]2CO[C@@H](CN3CCN(C)CC3)[C@@H]2C1,14.9%
5,COc1cc(OC)c(NC(=O)COc2nc(C)nc3ccccc23)cc1Cl,39.9%
6,CCc1nc(OCC(=O)Nc2ccccc2OC)c2ccccc2n1,14.6% [at 0.35 µM]
7,CSc1cccc(NC(=O)COc2nc(C)nc3ccccc23)c1,16.7% [at 5 µM]
8,Cc1ccc(-c2nc(CN3CCN(C(=O)Nc4ccc(C)cc4Cl)CC3)c(C)o2)cc1,13.8% [at 2.6 µM]
9,CCOc1ccc(-c2nc(CN3CCN(C(=O)Nc4cccc(C)c4)CC3)c(C)o2)cc1,6.07%
10,CCOc1ccc(-c2nc(CN3CCN(C(=O)Nc4ccc(C)c(Cl)c4)CC3)c(C)o2)cc1,18% [at 0.16 µM]
11,CCOc1ccc(-c2nc(CN3CCN(C(=O)Nc4ccccc4Cl)CC3)c(C)o2)cc1,227%
12,Cc1ccc(C(=O)Nc2c(C(=O)N3CCN(c4ncccn4)CC3)[nH]c3ccccc23)cc1,15.6% [at 0.68 µM]
13,COc1cccc(CNC(=O)COc2nc(C)nc3ccccc23)c1OC,25.6%
14,COc1ccc(-c2nc(Nc3cc(C)cc(C)c3)c3ccccc3n2)cc1,-19.1% [at 0.35 µM]
15,Brc1ccc(Nc2c3ccccc3nc3ccccc23)cc1,36.4% [at 5 µM]
16,CN1CCN(C(=O)c2nn(C)c3c2CCN(S(C)(=O)=O)C3)CC1,18.7% [at 10 µM]
17,O=C(Cc1ccccn1)N1CC(=O)N2[C@H](C1)[C@@H](c1ccc(C#CCC3CCCC3)cc1)[C@@H]2CO,6.79% [at 0.3 µM]
18,Cc1ccc(-c2coc(-c3ccc(NC(=O)NCc4cccc(F)c4)cc3)n2)c(C)c1,17.3%
19,Cc1ccc(C)c(-c2coc(-c3ccc(NC(=O)Nc4ccccc4F)cc3)n2)c1,-23.6% [at 0.16 µM]
20,Cc1ccc(-c2coc(-c3ccc(NS(=O)(=O)c4cccc(Cl)c4)cc3)n2)cc1C,-24.2% [at 0.35 µM]
21,CCc1c(C)sc2c1CCN(Cc1nc(-c3cccc(C)c3)oc1C)C2c1ccccc1 (stereo unspecified),5.74% [at 10 µM]
22,COc1ccc(CCNC(=O)CC2Nc3c4ccccc4nc(=S)n3C2=O)cc1OC (stereo unspecified),17% [at 0.16 µM]
23,CCc1ccc2c(c1)cc(S(=O)(=O)c1ccccc1)c(=O)n2CC(=O)NCc1ccc(F)cc1,15.5%

# — PubChem BioAssay AID1259418 (Broad Institute, 2018)
